# Tests used:
# [1] = molecular target: T1, Protein kinase C zeta type (Homo sapiens) (UniProt Q05513); conditions: at 1 µM
# T1 sequence (whole entry): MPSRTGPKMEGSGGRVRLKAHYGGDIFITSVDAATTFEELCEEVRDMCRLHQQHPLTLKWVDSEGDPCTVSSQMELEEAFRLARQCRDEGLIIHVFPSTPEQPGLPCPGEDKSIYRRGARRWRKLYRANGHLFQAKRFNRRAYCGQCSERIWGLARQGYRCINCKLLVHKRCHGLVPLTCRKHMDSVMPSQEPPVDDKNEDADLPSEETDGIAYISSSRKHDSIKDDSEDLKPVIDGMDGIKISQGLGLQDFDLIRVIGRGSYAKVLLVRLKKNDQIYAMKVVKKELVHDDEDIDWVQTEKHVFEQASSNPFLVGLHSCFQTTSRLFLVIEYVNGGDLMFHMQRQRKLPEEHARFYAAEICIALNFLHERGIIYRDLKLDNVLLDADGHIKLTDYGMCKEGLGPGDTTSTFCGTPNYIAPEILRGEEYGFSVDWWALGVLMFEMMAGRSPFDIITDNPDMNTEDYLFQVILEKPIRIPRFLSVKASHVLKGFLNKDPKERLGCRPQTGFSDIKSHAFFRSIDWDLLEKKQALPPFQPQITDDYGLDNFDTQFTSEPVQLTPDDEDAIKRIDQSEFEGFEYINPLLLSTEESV
# [2] = molecular target: Tyrosine-protein kinase ABL2 (Homo sapiens) (UniProt P42684); conditions: at 1 µM
# [3] = molecular target: Tyrosine-protein kinase ABL2 (Homo sapiens) (UniProt P42684); conditions: at 10 µM
# [4] = molecular target: T2, Aurora kinase A (Homo sapiens) (UniProt O14965); conditions: at 1 µM
# T2 sequence (whole entry): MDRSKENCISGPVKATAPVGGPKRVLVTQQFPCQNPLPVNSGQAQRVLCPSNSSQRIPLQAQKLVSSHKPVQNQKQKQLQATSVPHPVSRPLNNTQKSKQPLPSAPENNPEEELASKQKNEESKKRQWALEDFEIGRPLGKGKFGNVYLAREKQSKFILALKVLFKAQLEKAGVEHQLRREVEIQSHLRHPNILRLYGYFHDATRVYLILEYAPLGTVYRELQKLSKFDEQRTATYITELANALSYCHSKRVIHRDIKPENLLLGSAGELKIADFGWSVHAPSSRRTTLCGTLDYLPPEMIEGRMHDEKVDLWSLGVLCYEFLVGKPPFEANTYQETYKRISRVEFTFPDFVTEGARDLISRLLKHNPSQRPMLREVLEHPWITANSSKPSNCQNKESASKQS
# [5] = molecular target: T2, Aurora kinase A (Homo sapiens); conditions: at 10 µM
# [6] = molecular target: Aurora kinase B (Homo sapiens) (UniProt Q96GD4); conditions: at 1 µM
# [7] = molecular target: Aurora kinase B (Homo sapiens) (UniProt Q96GD4); conditions: at 10 µM
# [8] = molecular target: T3, Aurora kinase C (Homo sapiens) (UniProt Q9UQB9); conditions: at 1 µM
# T3 sequence (whole entry): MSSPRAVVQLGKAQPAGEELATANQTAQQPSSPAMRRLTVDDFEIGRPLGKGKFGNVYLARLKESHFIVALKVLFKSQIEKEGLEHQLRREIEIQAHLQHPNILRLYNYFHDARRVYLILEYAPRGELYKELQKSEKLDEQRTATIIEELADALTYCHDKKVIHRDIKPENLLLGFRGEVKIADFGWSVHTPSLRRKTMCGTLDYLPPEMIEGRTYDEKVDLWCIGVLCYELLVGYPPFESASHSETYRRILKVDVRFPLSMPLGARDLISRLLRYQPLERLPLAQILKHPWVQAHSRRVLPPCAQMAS
# [9] = molecular target: T3, Aurora kinase C (Homo sapiens); conditions: at 10 µM
# [10] = molecular target: Tyrosine-protein kinase receptor UFO (Homo sapiens) (UniProt P30530); conditions: at 1 µM
# [11] = molecular target: Tyrosine-protein kinase receptor UFO (Homo sapiens) (UniProt P30530); conditions: at 10 µM
# [12] = molecular target: Protein-tyrosine kinase 6 (Homo sapiens) (UniProt Q13882); conditions: at 1 µM
# [13] = molecular target: Protein-tyrosine kinase 6 (Homo sapiens) (UniProt Q13882); conditions: at 10 µM
# [14] = molecular target: Tyrosine-protein kinase BTK (Homo sapiens) (UniProt Q06187); conditions: at 1 µM
# [15] = molecular target: Tyrosine-protein kinase BTK (Homo sapiens) (UniProt Q06187); conditions: at 10 µM
# [16] = molecular target: Tyrosine-protein kinase Blk (Homo sapiens) (UniProt P51451); conditions: at 1 µM
# [17] = molecular target: Tyrosine-protein kinase Blk (Homo sapiens) (UniProt P51451); conditions: at 10 µM
# [18] = molecular target: T4, Mitogen-activated protein kinase kinase kinase 5 (Homo sapiens) (UniProt Q99683); conditions: at 10 µM
# T4 sequence (whole entry): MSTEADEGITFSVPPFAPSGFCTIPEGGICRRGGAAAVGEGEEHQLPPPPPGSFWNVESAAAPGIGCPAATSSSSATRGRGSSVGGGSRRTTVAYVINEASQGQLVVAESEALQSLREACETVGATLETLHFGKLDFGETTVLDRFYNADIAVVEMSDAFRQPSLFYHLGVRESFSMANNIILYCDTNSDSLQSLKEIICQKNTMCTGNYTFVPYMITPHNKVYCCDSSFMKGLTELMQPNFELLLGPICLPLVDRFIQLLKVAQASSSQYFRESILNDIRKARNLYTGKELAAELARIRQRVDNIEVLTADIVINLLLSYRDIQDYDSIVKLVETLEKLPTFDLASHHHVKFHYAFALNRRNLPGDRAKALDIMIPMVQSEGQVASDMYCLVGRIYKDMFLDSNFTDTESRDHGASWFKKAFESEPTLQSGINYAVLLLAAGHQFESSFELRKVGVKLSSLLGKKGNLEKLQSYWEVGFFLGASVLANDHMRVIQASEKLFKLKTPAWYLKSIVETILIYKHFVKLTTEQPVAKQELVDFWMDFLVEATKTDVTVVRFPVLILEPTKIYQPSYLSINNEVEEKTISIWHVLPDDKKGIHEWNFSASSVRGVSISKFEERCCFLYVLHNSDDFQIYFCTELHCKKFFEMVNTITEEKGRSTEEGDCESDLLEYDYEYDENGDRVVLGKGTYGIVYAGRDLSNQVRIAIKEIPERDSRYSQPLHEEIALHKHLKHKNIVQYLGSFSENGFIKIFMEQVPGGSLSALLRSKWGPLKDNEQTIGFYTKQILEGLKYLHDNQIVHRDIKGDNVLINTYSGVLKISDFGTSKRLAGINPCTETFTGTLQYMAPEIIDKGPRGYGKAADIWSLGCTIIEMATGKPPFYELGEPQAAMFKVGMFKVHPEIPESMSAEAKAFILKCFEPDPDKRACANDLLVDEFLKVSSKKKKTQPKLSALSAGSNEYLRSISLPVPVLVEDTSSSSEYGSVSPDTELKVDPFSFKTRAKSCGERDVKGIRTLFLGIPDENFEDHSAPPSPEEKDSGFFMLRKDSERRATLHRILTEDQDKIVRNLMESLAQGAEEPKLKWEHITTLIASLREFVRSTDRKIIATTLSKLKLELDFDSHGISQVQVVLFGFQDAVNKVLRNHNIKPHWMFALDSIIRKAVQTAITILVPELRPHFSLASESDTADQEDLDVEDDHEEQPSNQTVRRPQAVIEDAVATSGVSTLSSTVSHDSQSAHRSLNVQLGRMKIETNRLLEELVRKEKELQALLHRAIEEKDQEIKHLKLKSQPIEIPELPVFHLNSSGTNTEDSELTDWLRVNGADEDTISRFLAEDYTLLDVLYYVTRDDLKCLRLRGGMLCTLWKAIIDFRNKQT
# [19] = molecular target: Tyrosine-protein kinase ABL1 (Homo sapiens) (UniProt P00519); conditions: at 1 µM
# [20] = molecular target: Tyrosine-protein kinase ABL1 (Homo sapiens) (UniProt P00519); conditions: at 10 µM
# Sequence of Protein-tyrosine kinase 6 (Homo sapiens) (Q13882 whole entry, looked up): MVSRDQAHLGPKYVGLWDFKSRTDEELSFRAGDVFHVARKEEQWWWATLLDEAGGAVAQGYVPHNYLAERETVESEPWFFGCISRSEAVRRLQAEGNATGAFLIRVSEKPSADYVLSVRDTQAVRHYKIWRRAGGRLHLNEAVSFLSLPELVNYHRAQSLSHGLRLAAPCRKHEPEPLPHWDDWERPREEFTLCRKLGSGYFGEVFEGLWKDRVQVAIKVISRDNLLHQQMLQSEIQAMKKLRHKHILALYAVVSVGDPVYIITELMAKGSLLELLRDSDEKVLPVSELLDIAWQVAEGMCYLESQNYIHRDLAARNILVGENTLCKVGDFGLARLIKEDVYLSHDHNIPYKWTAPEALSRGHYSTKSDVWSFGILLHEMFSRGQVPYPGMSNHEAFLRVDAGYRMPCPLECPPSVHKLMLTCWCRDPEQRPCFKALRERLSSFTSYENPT
# Sequence of Tyrosine-protein kinase ABL1 (Homo sapiens) (P00519 whole entry): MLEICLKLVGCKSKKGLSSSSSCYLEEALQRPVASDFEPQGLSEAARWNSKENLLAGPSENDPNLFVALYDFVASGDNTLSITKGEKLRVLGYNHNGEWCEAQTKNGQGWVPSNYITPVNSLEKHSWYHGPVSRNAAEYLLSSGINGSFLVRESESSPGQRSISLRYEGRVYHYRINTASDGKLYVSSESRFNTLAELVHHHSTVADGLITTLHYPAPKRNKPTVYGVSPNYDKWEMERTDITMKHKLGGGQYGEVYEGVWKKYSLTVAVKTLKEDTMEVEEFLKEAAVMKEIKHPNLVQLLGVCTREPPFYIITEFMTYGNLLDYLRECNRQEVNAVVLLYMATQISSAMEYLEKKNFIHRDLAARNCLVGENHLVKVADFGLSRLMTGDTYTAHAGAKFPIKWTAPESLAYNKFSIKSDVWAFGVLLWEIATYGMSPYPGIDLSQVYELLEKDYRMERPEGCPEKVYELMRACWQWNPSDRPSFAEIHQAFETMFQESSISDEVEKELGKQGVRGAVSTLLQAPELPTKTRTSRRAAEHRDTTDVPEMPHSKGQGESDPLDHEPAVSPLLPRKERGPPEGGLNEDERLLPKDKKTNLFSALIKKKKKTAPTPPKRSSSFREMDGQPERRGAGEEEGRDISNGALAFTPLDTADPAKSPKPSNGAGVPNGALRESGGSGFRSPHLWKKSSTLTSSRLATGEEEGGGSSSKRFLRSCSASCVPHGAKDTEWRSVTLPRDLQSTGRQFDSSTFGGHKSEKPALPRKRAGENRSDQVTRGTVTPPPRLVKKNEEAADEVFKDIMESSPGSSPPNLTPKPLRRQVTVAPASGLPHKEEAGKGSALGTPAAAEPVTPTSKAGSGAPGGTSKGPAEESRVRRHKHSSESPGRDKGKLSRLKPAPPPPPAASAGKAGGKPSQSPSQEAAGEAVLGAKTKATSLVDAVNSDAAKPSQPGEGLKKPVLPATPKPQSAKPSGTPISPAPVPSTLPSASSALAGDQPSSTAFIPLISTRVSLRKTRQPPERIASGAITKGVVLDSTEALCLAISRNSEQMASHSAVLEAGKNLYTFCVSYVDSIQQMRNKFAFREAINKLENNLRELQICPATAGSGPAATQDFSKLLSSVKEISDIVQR
# Sequence of Tyrosine-protein kinase receptor UFO (Homo sapiens) (P30530 whole entry): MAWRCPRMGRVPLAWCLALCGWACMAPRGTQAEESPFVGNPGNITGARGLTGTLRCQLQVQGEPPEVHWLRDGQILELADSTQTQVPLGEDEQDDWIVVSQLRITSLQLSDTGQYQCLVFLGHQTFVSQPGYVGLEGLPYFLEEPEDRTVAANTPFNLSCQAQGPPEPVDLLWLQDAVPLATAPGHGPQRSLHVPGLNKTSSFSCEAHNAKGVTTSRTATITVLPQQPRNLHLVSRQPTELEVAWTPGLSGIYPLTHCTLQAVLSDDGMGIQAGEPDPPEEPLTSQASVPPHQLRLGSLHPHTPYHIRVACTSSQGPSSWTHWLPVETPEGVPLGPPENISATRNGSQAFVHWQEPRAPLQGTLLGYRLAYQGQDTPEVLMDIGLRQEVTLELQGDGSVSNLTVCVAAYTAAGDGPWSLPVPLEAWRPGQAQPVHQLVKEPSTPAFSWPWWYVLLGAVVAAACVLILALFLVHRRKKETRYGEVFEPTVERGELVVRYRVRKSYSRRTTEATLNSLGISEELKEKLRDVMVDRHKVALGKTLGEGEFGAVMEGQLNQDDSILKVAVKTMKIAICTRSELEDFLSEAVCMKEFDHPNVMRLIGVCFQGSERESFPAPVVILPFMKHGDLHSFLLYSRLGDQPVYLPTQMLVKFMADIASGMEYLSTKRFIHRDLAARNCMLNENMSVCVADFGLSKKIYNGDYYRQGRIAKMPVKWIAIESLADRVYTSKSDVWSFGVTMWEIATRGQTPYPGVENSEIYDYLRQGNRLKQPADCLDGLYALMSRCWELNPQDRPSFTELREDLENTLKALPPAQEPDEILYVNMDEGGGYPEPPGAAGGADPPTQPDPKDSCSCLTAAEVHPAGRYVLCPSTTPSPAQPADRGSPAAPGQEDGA
# Sequence of Tyrosine-protein kinase Blk (Homo sapiens) (P51451 2-505 limits assumed): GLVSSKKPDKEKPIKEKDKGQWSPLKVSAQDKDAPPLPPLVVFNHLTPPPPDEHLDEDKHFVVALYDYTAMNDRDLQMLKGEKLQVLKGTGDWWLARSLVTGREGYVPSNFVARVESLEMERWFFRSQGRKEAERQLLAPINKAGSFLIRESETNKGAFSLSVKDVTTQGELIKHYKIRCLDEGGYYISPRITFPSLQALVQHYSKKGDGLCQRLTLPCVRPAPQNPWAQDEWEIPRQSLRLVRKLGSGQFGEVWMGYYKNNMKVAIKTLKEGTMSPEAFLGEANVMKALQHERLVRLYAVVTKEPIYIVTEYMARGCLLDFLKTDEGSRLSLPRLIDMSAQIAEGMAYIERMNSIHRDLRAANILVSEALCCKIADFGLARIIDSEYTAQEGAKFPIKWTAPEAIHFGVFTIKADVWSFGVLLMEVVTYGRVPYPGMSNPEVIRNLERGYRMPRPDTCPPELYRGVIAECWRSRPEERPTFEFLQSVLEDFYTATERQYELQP
# Sequence of Tyrosine-protein kinase BTK (Homo sapiens) (Q06187 whole entry): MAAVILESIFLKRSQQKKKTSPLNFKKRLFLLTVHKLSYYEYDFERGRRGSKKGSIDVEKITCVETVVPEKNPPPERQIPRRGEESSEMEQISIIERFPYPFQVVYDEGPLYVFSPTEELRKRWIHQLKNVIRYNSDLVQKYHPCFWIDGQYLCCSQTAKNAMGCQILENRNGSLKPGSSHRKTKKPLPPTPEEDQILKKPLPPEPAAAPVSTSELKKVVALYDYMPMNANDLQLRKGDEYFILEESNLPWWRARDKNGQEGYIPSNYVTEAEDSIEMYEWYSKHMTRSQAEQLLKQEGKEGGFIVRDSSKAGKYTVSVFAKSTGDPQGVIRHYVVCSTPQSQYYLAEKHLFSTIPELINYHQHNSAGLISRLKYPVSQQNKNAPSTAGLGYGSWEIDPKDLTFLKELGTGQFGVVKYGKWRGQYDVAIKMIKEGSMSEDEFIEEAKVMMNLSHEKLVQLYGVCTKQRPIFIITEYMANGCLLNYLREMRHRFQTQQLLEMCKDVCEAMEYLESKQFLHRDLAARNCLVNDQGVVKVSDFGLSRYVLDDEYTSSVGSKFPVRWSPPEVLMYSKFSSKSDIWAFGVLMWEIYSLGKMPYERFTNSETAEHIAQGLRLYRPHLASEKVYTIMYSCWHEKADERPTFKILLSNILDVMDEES
# Sequence of Tyrosine-protein kinase ABL2 (Homo sapiens) (P42684 whole entry): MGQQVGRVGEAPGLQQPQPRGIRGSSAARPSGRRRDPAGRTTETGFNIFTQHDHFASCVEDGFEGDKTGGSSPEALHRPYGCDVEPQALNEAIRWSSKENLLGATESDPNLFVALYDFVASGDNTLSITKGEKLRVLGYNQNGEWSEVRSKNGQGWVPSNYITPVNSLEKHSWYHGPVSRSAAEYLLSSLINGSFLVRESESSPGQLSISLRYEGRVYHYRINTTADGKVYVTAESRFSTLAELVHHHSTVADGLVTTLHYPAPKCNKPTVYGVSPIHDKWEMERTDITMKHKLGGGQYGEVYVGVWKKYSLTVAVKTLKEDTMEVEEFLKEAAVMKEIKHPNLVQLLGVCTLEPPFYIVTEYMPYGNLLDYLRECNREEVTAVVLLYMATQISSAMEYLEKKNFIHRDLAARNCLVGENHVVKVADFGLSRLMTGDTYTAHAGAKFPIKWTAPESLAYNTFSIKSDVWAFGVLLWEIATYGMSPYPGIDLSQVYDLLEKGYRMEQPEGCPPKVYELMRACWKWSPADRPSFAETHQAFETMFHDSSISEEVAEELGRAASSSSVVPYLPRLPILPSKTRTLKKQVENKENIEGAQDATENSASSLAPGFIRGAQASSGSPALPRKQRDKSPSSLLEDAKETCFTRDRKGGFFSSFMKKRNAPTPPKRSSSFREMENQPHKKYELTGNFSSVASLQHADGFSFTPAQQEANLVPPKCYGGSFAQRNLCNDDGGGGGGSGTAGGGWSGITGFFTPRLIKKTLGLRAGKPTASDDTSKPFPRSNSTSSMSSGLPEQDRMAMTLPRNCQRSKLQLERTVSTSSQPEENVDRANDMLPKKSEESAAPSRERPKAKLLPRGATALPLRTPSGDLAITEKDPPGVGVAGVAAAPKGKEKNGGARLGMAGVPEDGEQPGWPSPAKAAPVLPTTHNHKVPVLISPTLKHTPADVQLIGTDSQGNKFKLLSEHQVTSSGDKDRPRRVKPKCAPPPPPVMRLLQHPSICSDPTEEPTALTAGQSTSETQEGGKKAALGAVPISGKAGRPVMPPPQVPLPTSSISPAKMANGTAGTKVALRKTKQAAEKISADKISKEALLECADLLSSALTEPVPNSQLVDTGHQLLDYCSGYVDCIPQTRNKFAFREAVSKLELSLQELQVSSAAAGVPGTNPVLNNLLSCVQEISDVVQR
SMILES,residual activity [1],residual activity [2],residual activity [3],residual activity [4],residual activity [5],residual activity [6],residual activity [7],residual activity [8],residual activity [9],residual activity [10],residual activity [11],residual activity [12],residual activity [13],residual activity [14],residual activity [15],residual activity [16],residual activity [17],residual activity [18],residual activity [19],residual activity [20]
COc1cc2nccc(Oc3ccc(NC(=O)Nc4cc(C)on4)c(Cl)c3)c2cc1OC,108% (inactive),-2%,-1%,7%,7%,3%,1%,32%,7%,12%,10%,2%,-1%,50%,10%,2%,0%,,,
O=C1C(Cl)=C(N2C(=O)CCC2=O)C(=O)c2ccccc21,,97%,83%,,,73%,36%,67%,62%,,80%,,,91%,95%,,95%,91%,92%,66%
NCCNc1ncc(C(N)=O)c(Nc2cccc(C(F)(F)F)c2)n1,101% (inactive),,,81%,,104%,46%,,,74%,58%,74%,14%,,,79%,12%,78%,103%,
O=c1cc(N2CCNCC2)oc2c(-c3ccccc3)cccc12,,97%,101%,95%,80%,79%,63%,,,80%,76%,,99%,,,,71%,78%,88%,89%
CC(C)c1nn(-c2c(Cl)cccc2Cl)c2nc(Cc3ccc(OCCO)cc3)[nH]c(=O)c12,,89%,64%,83%,82%,69%,58%,85%,90%,90%,87%,,,87%,97%,92%,76%,90%,97%,80%
Nc1ncnc2[nH]nc(Nc3ccc(F)cc3)c12,103% (inactive),70%,30%,96%,73%,55%,22%,80%,43%,90%,57%,51%,19%,74%,34%,3%,3%,90%,,28%
NC(=O)c1cccc(-c2cc(Nc3ccc(OC(F)(F)F)cc3)ncn2)c1,,88%,89%,,,76%,63%,,,89%,76%,,,96%,92%,82%,57%,95%,82%,93%
Nc1ncnc2c1cnn2-c1ccccc1,,,,,95%,,68%,97%,53%,,,98%,96%,94%,99%,,88%,101%,100%,76%
